Results on 16 compounds are retold here after PubChem BioAssay (NCI).

This is part of a sample that, as a whole, favours compounds with a hit. Of some 83,000 tested, about 20% had one in any assay.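 How to read the values: 0–100, growth inhibition (40 = 60% inhibited); 0, no net growth; -100 to 0, cell death (-40 = 40% of starting cells died; -100 = all dead).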 A number with no mark means an inactive call. Active and inactive are the calls of the source. How the source made its calls: active means growth percent below 10; inactive means the rest.

Among the test systems are HCT-15 colon; HT29 colon; SNB-75 CNS; U251 CNS; PC-3 prostate; SK-MEL-5 melanoma; LOX IMVI melanoma; SK-MEL-28 melanoma; SNB-19 CNS; UACC-62 melanoma.
Holding throughout (test): NCI-60 one-dose screen, 48 h (100 = growth as untreated, 0 = no growth, -100 = all killed)
Details in all cases: 10 µM unless noted

For the compound `O=C1CCC/C=C\C[C@H]2C=C(Cl)C(=O)/C2=C/C[C@H](CCCCC(F)(F)F)OC(=O)CCC/C=C\C[C@H]2C=C(Cl)C(=O)/C2=C/C[C@H](CCCCC(F)(F)F)O1`, the growth is 1.46% [7.5 µM] (active) in the experiment with HCT-15 colon; -50.5% [7.5 µM] (active) in the experiment with HT29 colon; -1.55% [7.5 µM] (active) in the experiment on SNB-75 CNS; -67.7% [7.5 µM] (active) in the experiment on U251 CNS; -44.8% [7.5 µM] (active) with PC-3 prostate; -94.1% [7.5 µM] (active) with SK-MEL-5 melanoma. Further, the figures for the growth with LOX IMVI melanoma and in the experiment on SK-MEL-28 melanoma were -80.2% [7.5 µM] (active) and -52.6% [7.5 µM] (active), respectively.

As to `CC(=O)OC(C)COc1ccc(-c2ccccc2)cc1` (stereo not drawn), the growth is 107% in the experiment on HCT-15 colon; 86% with HT29 colon; 89.6% with SNB-75 CNS; 76.4% in the experiment on U251 CNS; 99.8% with SK-MEL-5 melanoma; 110% with LOX IMVI melanoma. Moreover, the growth in the experiment with SK-MEL-28 melanoma is 104%.

In the case of `COC(=O)[C@]12CC[C@@H](C)[C@H](C)[C@@H]1C1=CC(=O)[C@@H]3[C@@]4(C)C[C@@H](OC(C)=O)[C@H](OC(C)=O)[C@@](C)(COC(C)=O)[C@@H]4C(=O)C[C@@]3(C)[C@]1(C)CC2`, the growth with HCT-15 colon was 38.5%; in the experiment with HT29 colon, 40.4%; in the experiment on SNB-75 CNS, 55.6%; with SNB-19 CNS it was 57%; in the experiment on U251 CNS it was 40.7%; in the experiment with LOX IMVI melanoma it was 50.8%.

As to `C=C(C)[C@@H]1CC[C@]2(C)[C@H](CC=C3[C@@H]4CC(C)(C)CC[C@]4(C(=O)OC)CC[C@]32C)[C@@]1(C)CC/C(N)=N/O`, the growth in the experiment with HCT-15 colon was 18.5%; in the experiment with HT29 colon it was 24.3%; in the experiment with SNB-75 CNS it was 101%; with U251 CNS, -81.8% (active); with PC-3 prostate, 26.6%; in the experiment with SK-MEL-5 melanoma it was -19.9% (active). In addition, the growth is 58.6% in the experiment on UACC-62 melanoma and 60.9% in the experiment on SK-MEL-28 melanoma.

`CN(C)CCCC1(c2ccc(F)cc2)OCc2cc(-c3ccc(C(F)(F)F)nc3)ccc21` (stereo not drawn): the growth in the experiment with HCT-15 colon is 78.4%; with HT29 colon it was 64.8%; in the experiment with SNB-75 CNS it was 41.7%; with U251 CNS it was 57.1%; in the experiment on PC-3 prostate it was 68.7%; with SK-MEL-5 melanoma, 75.3%. Besides, the growth with UACC-62 melanoma is 86.1%; with SK-MEL-28 melanoma, 81%.

For the compound `Nc1c(C(=O)Nc2cccc(Br)c2)sc2nc3c(cc12)C(=O)CCC3`, the growth in the experiment on HCT-15 colon was 33%; with HT29 colon, 8.17% (active); with SNB-75 CNS, -4.52% (active); with U251 CNS, 37.7%; with PC-3 prostate, 14.3%; in the experiment with SK-MEL-5 melanoma it was 20.5%. Besides, the growth with UACC-62 melanoma is 35.3%; in the experiment with SK-MEL-28 melanoma it was 48.3%.

With `CN1CCN(c2nc(-c3cccc4ccccc34)nc3sc4c(c23)CCCCCC4)CC1`, the growth was 91.8% with HCT-15 colon; 71.2% with HT29 colon; 49.1% in the experiment on SNB-75 CNS; 66.4% with U251 CNS; 56.7% in the experiment with PC-3 prostate; 87.6% with UACC-62 melanoma. In addition, the values for the growth in the experiment with LOX IMVI melanoma and in the experiment with SK-MEL-28 melanoma were 95.1% and 98.1%, respectively.

Regarding `CCOC(=O)N1CCN(CCCCOc2ccc(C(C)(C)CC)cc2)CC1`, the growth with HCT-15 colon was 87.7%; with HT29 colon, 78.1%; in the experiment on SNB-75 CNS, 106%; in the experiment on U251 CNS, 88.5%; in the experiment on PC-3 prostate, 71.5%; with SK-MEL-5 melanoma, 88.6%. Moreover, the growth with LOX IMVI melanoma was 99.7%; with SK-MEL-28 melanoma, 100%.

With `CC1=NN(c2ccc(S(=O)(=O)O)cc2Cl)C(=O)C1`, the growth with HCT-15 colon was 112%; in the experiment with HT29 colon, 109%; in the experiment on SNB-75 CNS, 90.2%; with U251 CNS, 107%; in the experiment with PC-3 prostate, 103%; with UACC-62 melanoma, 103%. Also, the growth in the experiment on LOX IMVI melanoma was 104%; with SK-MEL-28 melanoma it was 122%.

As for `COC(=O)[C@]12CC[C@@H](C)[C@H](C)[C@@H]1C1=CC[C@@H]3[C@@]4(C)C[C@@H](OC(C)=O)[C@H](OC(C)=O)[C@@](C)(COC(C)=O)[C@@H]4[C@H](O)C[C@@]3(C)[C@]1(C)CC2`, the growth with HCT-15 colon is 7.64% (active); with HT29 colon, 2.23% (active); with SNB-75 CNS, 34.6%; in the experiment on U251 CNS, 7.43% (active); in the experiment on PC-3 prostate, 4.25% (active); in the experiment with SK-MEL-5 melanoma, -71.5% (active). Besides, the growth in the experiment with LOX IMVI melanoma was 2.68% (active); in the experiment with SK-MEL-28 melanoma it was 38.6%.

On to `CCN1CCN(C(=O)[C@]23CC[C@@H](C)[C@H](C)[C@H]2C2=CC[C@@H]4[C@@]5(C)C/C(=C/c6cccc(OC)c6OC)C(=O)C(C)(C)[C@@H]5CC[C@@]4(C)[C@]2(C)CC3)CC1`, for which the growth was 19.2% in the experiment on HCT-15 colon; 21.5% in the experiment with HT29 colon; 35.6% with SNB-75 CNS; 38.4% with U251 CNS; 18.8% in the experiment on PC-3 prostate; 46.2% in the experiment with SK-MEL-5 melanoma. For the same compound, the growth with UACC-62 melanoma is 57.4%; with SK-MEL-28 melanoma it was 58.7%.

`C=C1C(=O)O[C@H]2[C@H]1CC/C(Cn1cc(-c3ccc(OC)cc3)nn1)=C\CC[C@@]1(C)O[C@@H]21`: the growth is -71.4% (active) with HCT-15 colon; -82% (active) in the experiment with HT29 colon; 91.4% in the experiment with SNB-75 CNS; 23% in the experiment on U251 CNS; 39.4% with PC-3 prostate; 41.8% with SK-MEL-5 melanoma. Besides, the growth in the experiment on LOX IMVI melanoma is -79.3% (active).

Turning to `N#Cc1c(-c2ccc(O)cc2)c2c(N)nn(-c3ccccc3)c2[nH]c1=O`, the growth with HCT-15 colon is 109%; in the experiment on HT29 colon, 111%; with SNB-75 CNS, 104%; in the experiment on U251 CNS, 103%; in the experiment with PC-3 prostate, 102%; in the experiment on SK-MEL-5 melanoma it was 98%. For the same compound, the figures for the growth with UACC-62 melanoma and with SK-MEL-28 melanoma were 96% and 109%, respectively.

As for `Nc1c(C(=O)Nc2c(Cl)cccc2Cl)sc2nc3c(cc12)C(=O)CCC3`, the growth in the experiment on HCT-15 colon was 35.5%; in the experiment with HT29 colon, 13.3%; with SNB-75 CNS, 14.1%; in the experiment with U251 CNS, 26.4%; in the experiment with PC-3 prostate it was 39.9%; in the experiment with SK-MEL-5 melanoma it was 10.4%. Also, the growth in the experiment on LOX IMVI melanoma is 44.4%.

On to `C#Cc1cc2c(N)c(C(=O)c3cc(OC)c(OC)c(OC)c3)[nH]c2cc1OC`, for which the growth in the experiment with HT29 colon was 6.27% (active); in the experiment on SNB-75 CNS, -8.14% (active); with SNB-19 CNS, 43.7%; with U251 CNS, 34%; in the experiment with PC-3 prostate, 16.3%; with SK-MEL-5 melanoma, 19.9%. The values for the growth in the experiment on UACC-62 melanoma, in the experiment with LOX IMVI melanoma and in the experiment on SK-MEL-28 melanoma were 34.7%, 46.1% and 40.3%, respectively.

On to `COc1ccc(-c2nc3ncccn3c2-c2nc3ccc(Br)cc3[nH]2)cc1`, for which the growth is 84.6% in the experiment with HCT-15 colon; 88.9% in the experiment with HT29 colon; 86.8% with SNB-75 CNS; 89.7% with U251 CNS; 74.9% in the experiment on SK-MEL-5 melanoma; 76.5% in the experiment with UACC-62 melanoma. For the same compound, the growth in the experiment with SK-MEL-28 melanoma was 92.6%.
